Shiga inhibitor: blocks Shiga toxin action in Vero cells. Vero cells, Shiga toxin protein synthesis inhibition reporter. hit rate 9.2% among 290,000. inhibition, % at 38.7 µM; in the data active = inhibition mostly above about 28%, no sharp cut-off; inactive = mostly below about 43%; note: 0% is about no effect
Cycloheximide cs: affects cycloheximide protein synthesis inhibition readout, counter-screen; cell reporter, cycloheximide protein synthesis inhibition counterscreen; max response, %; hit rate 12% among 300,000; AID 2314; in the data active = max response mostly above about 13%, no sharp cut-off; inactive = mostly below about 14%; note: read at 38.3 µM for the half of the compounds with a filed dose; 0% is about no effect
NS1 function inh: blocks influenza NS1 protein function | Potency, µM (series often up to 46.1 µM), without a hit: at the top dose activity, positive = more growth | AID 2326 | hit rate 0.4% among 270,000; calls by dose curve; note: potency is the fitted concentration of half-maximal effect; actives are rising curves; nearly all actives have a fitted effect of over 50% in size
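Growth recovery, yeast-based: influenza A NS1 expressed in S. cerevisiae causes slow growth, and suppressors are detected by OD600. The parent strain without NS1 is used as positive control.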
SARS PLpro yeast: blocks SARS-CoV papain-like protease in a yeast assay; hit rate 0.19% among 330,000; S. cerevisiae expressing SARS-CoV PLpro, growth rescue; Potency, µM (highest dose often 32.9 µM), for inactives: at the top dose activity, positive = growth rescue, most hits filed as activators; calls by dose curve; note: potency is the fitted concentration of half-maximal effect; 0% is about no effect; nearly all actives have a fitted effect of over 55% in size
Pf growth 96h: P. falciparum growth inhibition at 96 hour, primary screen for plastid delayed-death inhibitors. P. falciparum luciferase reporter growth, 96 h. Potency, µM (doses to about 28.7 µM), for inactives: at the top dose activity change, negative = inhibition, actives largely listed as inhibitors. hit rate 6.9% among 320,000; note: potency is the fitted concentration of half-maximal effect; % is set by controls: 0 for no effect and ±100 for the full control effect
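Two-generation exposure (96 h) targets delayed-death phenotype. Reporter parasites carrying integrated firefly luciferase, in red cells at 2% hematocrit and 0.05% parasitemia final, kept at 37 C, 5% CO2; luminescence loss indicates inhibition.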
Pf growth 48h: P. falciparum growth inhibition at 48 hours (one generation). P. falciparum luciferase growth in erythrocytes, 48 h. hit rate 5.9% among 310,000. Potency, µM (titrated, usually from 28.7 µM), for inactives: top-dose activity change, negative = inhibition, usual class: inhibitors; note: potency is the fitted concentration of half-maximal effect; % is set by controls: 0 for no effect and ±100 for the full control effect
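Firefly luciferase activity from engineered P. falciparum reports growth; inhibitors lower the luminescent signal. Cultures contained 2% hematocrit erythrocytes at 0.1% final parasitemia.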
Active calls of the source: *; i = inactive; ? = inconclusive; . = no result shown; [ ] = another dose, or the depositor's remark. Sampled rows, rich in hits. Any-hit rate of the full collection: about 21%. Unless noted, calls come from the whole dose curve; as a rule, active = well fitted inhibition curve with a large enough effect; inconclusive = small, poorly fitted or top-dose-only effect, or another doubt; inactive = no such curve, though single readings can be large or run the other way.

SMILES	Shiga inhibitor	Cycloheximide cs	NS1 function inh	SARS PLpro yeast	Pf growth 96h	Pf growth 48h
Cc1cc(C)c(C)c(S(=O)(=O)N2CCN(C(=O)C3CSC4(C)CCC(=O)N34)CC2)c1C (stereo not given)	.	.	.	1.1%	?	10.4µM*
Cc1ccc2nc(N/C(=N/S(=O)(=O)c3ccc(F)cc3F)c3ccccc3)sc2c1	66.2*	30.7*	.	1.7%	94.4%	66.4%
O=c1c2ccccc2nc(/C=C/c2ccc([N+](=O)[O-])o2)n1-c1ccc(O)cc1	21.2	14.5	.	-0.3%	?	9.28µM*
O=C1NC(=O)C(CCc2ccncc2)(CCc2ccncc2)C(=O)N1CCc1ccc(F)cc1	-16.0	-5.1	.	-1.7%	?	-45.4%
Cc1cc(Cl)cc2sc(NC(=O)c3ccco3)nc12	50.1*	51.4*	-12.8%	-1.8%	421.5%	136.5%
Cc1cc(=O)oc2cc(NC(=O)C(CCCCN)NC(=O)C(CC3CCCCC3)NC(=O)OCC3c4ccccc4-c4ccccc43)ccc12 (stereo not given)	14.8	3.9	.	.	.	.
Cn1c(=O)c([N+](=O)[O-])c(N2CCN(Cc3ccc4c(c3)OCO4)CC2)c2ccccc21	11.8	7.8	-5.5%	-0.1%	11.7µM*	11.7µM*
CC(C)(C)NC(=O)CSc1nc2cc(S(=O)(=O)N3CCCCC3)ccc2o1	.	.	.	4.1%	.	.
CCC(=O)N/N=c1/sc2ccccc2n1C	27.3	7.4	.	4.0%	?	6.3%
Cc1ccc(NC(=O)c2oc3ccc(S(=O)(=O)N4CCC5(CC4)OCCO5)cc3c2C)cc1C	-2.2	0.7	13.9%	?	?	13.1µM*
CCCCn1nc2cc(C(=O)NCCc3cccs3)ccc2c1OCC	38.4	11.0	-1.2%	-5.2%	?	?
O=C(/C=C/c1ccccc1)C1C(=O)c2ccccc2C1=O	42.0*	33.2*	-10.1%	-23.5%	3.7%	8.1%
CCOc1ccc(N2C(=O)c3ccccc3NC2(C)CC)cc1 (stereo not given)	.	.	.	-1.7%	419.9%	374.4%
CCOC(=O)c1c(C)[nH]c(-c2csc(N)n2)c1C	30.3	12.0	.	1.0%	?	2.94µM*
CCCCCOc1ccc(NS(C)(=O)=O)cc1	37.1	29.1	-11.6%	-4.8%	-0.9%	?
Fc1ccc(Oc2nccc(-c3ccc(Cl)cc3)n2)cc1	35.8*	26.1*	-2.8%	-2.0%	?	-8.8%
COc1ccc(CCNc2oc(-c3ccc(C)cc3)nc2C#N)cc1OC	9.2	12.2	-47.0%	-7.9%	-11.8%	-18.7%
CN(C)C(=O)Nc1ccc(-n2nc(C(C)(C)C)oc2=O)c(Cl)c1	-1.2	-1.8	.	.	.	.
CC(=O)n1cc([C@H]2C=C(C(=O)Nc3ccccc3)O[C@@H](OCc3ccc(CO)cc3)C2)c2ccccc21	7.1	-1.5	?	-0.9%	11.7µM*	8.28µM*
CCOc1ccc(CCNC(=O)CCNS(=O)(=O)c2ccc3c(c2)CCN3C(C)=O)cc1OCC	6.3	-2.7	-9.9%	-2.8%	36.3%	?
CN1CCN(S(=O)(=O)c2ccc(Cc3ccc(S(=O)(=O)N4CCN(C)CC4)cc3)cc2)CC1	1.7	-4.3	-6.5%	3.7%	11.7µM*	?
CCc1cc2cc(C(=O)N3CCN(c4ccccc4)CC3)sc2s1	-4.8	-1.9	0.1%	-0.1%	-27.0%	.
COc1cc2cc(CN(CCN3CCOCC3)C(=O)Nc3ccc(F)cc3)c(=O)[nH]c2cc1OC	-8.4	-2.1	-3.7%	-2.3%	0.0%	?
O=C(NCCN1CCOCC1)c1ccc2c(c1)N(Cc1c(F)cccc1Cl)C(=O)c1ccccc1S2	-18.7	-4.7	.	-1.3%	9.28µM*	13.1µM*
Cc1nn2c(-c3cccc(NC(=O)CSc4nc5ccccc5o4)c3)nnc2c2ccccc12	17.7	13.8*	-36.1%	-7.3%	7.3%	?
SMILES	Shiga inhibitor	Cycloheximide cs	NS1 function inh	SARS PLpro yeast	Pf growth 96h	Pf growth 48h
COc1cc(C=C2C(=O)NC(=O)NC2=O)ccc1O	-5.0	-2.9	12.9%	0.7%	-8.3%	45.7%
O=c1c2ccccc2nc(SCc2ccccc2Cl)n1Cc1ccccc1	-2.8	-2.3	-8.6%	2.2%	?	?
O=C(Cn1cnnn1)NCc1ccccc1	-1.8	4.0	6.8%	2.8%	55.7%	19.9%
CCCc1[nH]n(-c2ccc(F)cc2)c(=O)c1C=NCC1CCCO1 (stereo not given)	-0.5	-1.5	2.1%	0.8%	-22.7%[5.75 µM]	?
O=C(Cc1ccccc1)NCCSCc1ccccc1	26.5	18.9*	-25.6%	-7.3%	-18.2%	7.8%
O=C(Oc1ccc(Cl)c2cccnc12)c1cccc([N+](=O)[O-])c1	-11.9	1.1	19.6%	-67.6%	37.9%	?
COC(=O)[C@@H]1CCCN1Cc1nc(Cc2ccccc2F)no1	-3.3	1.8	-6.7%	-0.3%	-15.1%	7.7%
S=C1NCCc2ccc(Cl)cc2C1c1ccccc1 (stereo not given)	-4.3	1.3	21.6%	-58.6%	-28.6%	-36.2%
CCOc1ccccc1NC(=O)CN(C)S(=O)(=O)c1cnc[nH]1	11.6	-1.3	.	1.0%	-2.3%	13.7%
Cc1ccccc1-c1ccc(Nc2ccc(N3CCOCC3)cc2)nn1	25.6	29.4*	-17.6%	-1.1%	3.4%	?
Cc1ccc(C(=O)NCc2nc3ccccc3[nH]2)o1	97.2*	34.0*	3.4%	-3.5%	4.8%	-1.3%
Cc1cc(C)c(CN2CCC(n3nccc3NC(=O)C3CCOC3)CC2)cc1C (stereo not given)	-25.4	-0.2	15.1%	-1.8%	-22.4%	8.2%
CCCCCn1c(N2CCN(c3cccc(Cl)c3)CC2)nc2c1c(=O)[nH]c(=O)n2C	-0.7	-2.2	-50.8%	-0.1%	5.86µM*	.
O=C(O)Cn1c(=O)c2c3c(sc2n(Cc2ccc(Cl)cc2Cl)c1=O)CCCC3	-9.7	-3.4	9.6%	0.8%	18.2%	2.4%
CCOC(=O)CC(NC(=O)c1cccs1)c1ccc(OCC)cc1 (stereo not given)	7.8	8.1	-19.0%	1.3%	10.4µM*	5.7%
O=C(CCN1CCCCO1)N1CCCC(Nc2ccc(F)cc2)C1 (stereo not given)	-5.1	0.1	8.4%	2.3%	11.7µM*	-14.6%
O=C(O)CC1NC(=O)N(C2CCCCC2)C1=O (stereo not given)	1.5	-4.5	.	-2.2%	11.7µM*	-2.4%
O=C1Nc2ccccc2S/C1=C/NCc1ccccc1Cl	39.4	12.9	.	-4.2%	14.2%	9.2%
Clc1ccc(-c2cc(COc3ccccc3)on2)cc1	104.7*	38.3*	.	0.5%	155.4%	232.3%
Cc1ccc(Cl)cc1NC(=S)N(CCCN1CCN(C)CC1)Cc1ccco1	-19.1	-6.0	1.7%	-1.4%	?	-17.4%
COc1ccc(-c2nc(C#N)c(NCCc3ccccc3)o2)cc1	64.0*	33.6*	0.7%	-0.8%	13.5%	-25.2%
O=c1[nH]c(Cn2nnc(-c3ccccc3)n2)nc2scc(-c3ccccc3)c12	18.4	-6.7	-9.0%	-3.1%	i	-17.1%
O=C(NCCCn1ccnc1)c1cn(-c2ccccc2)nc1-c1ccccc1	22.1	11.9	-7.6%	.	-3.4%	-0.3%
Cc1ccc2c(c1)N(C(=O)CCC(=O)O)CCO2	-17.6	-4.2	0.3%	21.8%	-2.9%	14.6%

Screens deposited in PubChem BioAssay by National Center for Advancing Translational Sciences (NCATS).
